Compound activity as filed in PubChem.
Marburg entry inh – blocks Marburg virus binding to or entry into cells. Marburg virus pseudotyped entry inhibition, cell reporter. Potency, µM (doses to about 37.8 µM), inactives show at the top dose activity change, negative = inhibition, hits mostly inhibitors. 300,000 tested, 1.8% active. AID 540276; calls by dose curve; tested in HEK293 cells; also: potency is read from the fitted curve at half-maximal effect; % is scaled to controls: 0 for no effect and ±100 for the full control effect
Cycloheximide cs – counter-screen for Shiga toxin inhibitors: cycloheximide protein synthesis inhibition. max response, %. cell reporter, cycloheximide protein synthesis inhibition counterscreen. 300,000 tested, 12% active; in the data active = max response mostly above about 13%, no sharp cut-off; inactive = mostly below about 14%; also: read at 38.3 µM for the half of the compounds with a filed dose; 0% is about no effect
Vaccinia Venus – vaccinia inhibition (Venus reporter); Vaccinia virus Venus reporter expression, fluorescence; Potency, µM (titrated, usually from 36.5 µM), for inactives: at the top dose activity change, negative = inhibition, most hits filed as inhibitors; 330,000 tested, 0.46% active; AID 720580; calls by dose curve; tested in A549 cells; also: potency is read from the fitted curve at half-maximal effect; % is scaled to controls: 0 for no effect and ±100 for the full control effect; nearly all actives have a fitted effect of over 30% in size
Lassa entry inh – Lassa virus entry inhibition; Lassa virus pseudotype entry inhibition, cell reporter; Potency, µM (doses to about 37.9 µM), for inactives: at the top dose activity change, negative = inhibition, most hits filed as inhibitors; 300,000 tested, 1.2% active; AID 540256; calls by dose curve; tested in HEK293 cells; also: potency is read from the fitted curve at half-maximal effect; % is scaled to controls: 0 for no effect and ±100 for the full control effect; nearly all actives have a fitted effect of over 50% in size
Shiga toxin inh – blocks Shiga toxin action in Vero cells | inhibition, % at 38.7 µM | Vero cells, Shiga toxin protein synthesis inhibition reporter | 290,000 tested, 9.2% active; in the data active = inhibition mostly above about 28%, no sharp cut-off; inactive = mostly below about 43%; also: 0% is about no effect
VACV mCherry inh – vaccinia inhibition (mCherry reporter) | Vaccinia virus mCherry reporter infection, fluorescence | Potency, µM (highest dose often 36.5 µM), for the others: at the highest dose activity change, negative = inhibition, hits mostly inhibitors | 310,000 tested, 0.63% active; calls by dose curve; tested in A549 cells; also: potency is read from the fitted curve at half-maximal effect; % is scaled to controls: 0 for no effect and ±100 for the full control effect; nearly all actives have a fitted effect of over 35% in size
* marks the source's active call; other numbers are inactive results; i = inactive; ? = inconclusive; . = no result given; [ ] = dose if it differs, or a comment. Only a selection was taken, and hits are over-represented in it overall.

SMILES	Marburg entry inh	Cycloheximide cs	Vaccinia Venus	Lassa entry inh	Shiga toxin inh	VACV mCherry inh
Cc1cc(C)cc(NC(=O)c2ccc3c(c2)nnn3C2CCCC2)c1	.	.	-20%	?	.	-17%
O=C1C=C(Nc2ccc(O)cc2)C(=O)c2ccccc21	?	44*	?	?	68*	?
Cc1cccc(S(=O)(=O)Nc2ccc(-c3nc4ccc(C)cc4s3)cc2)c1	?	83*	-23%	?	74*	-24%
O=C(NCc1ccccc1F)c1cc2ccccn2n1	.	.	-9%	14%[46.1 µM]	.	1%
CCOC(=O)Cn1nnnc1C(CC)N(Cc1cccs1)Cc1cc2ccc(OC)cc2[nH]c1=O (stereo not drawn)	?	8.5*	-11%	1%	-19	-24%
Cc1cc(Nc2cnc3ccccc3n2)n(-c2ccccc2)n1	?	-1	-21%	-24%	-2	?
COc1ccc(-c2cc(=NCCC(=O)O)c3cc(C)ccc3o2)cc1	?	36*	-2%	-21%	148*	-1%
CCN1CCN(c2ncc3c(n2)CCN(CC(C)C)C3)CC1	.	.	-3%	-7%[46.1 µM]	.	-7%
COc1ccc(-c2csc(NC(=O)c3cc(C)oc3C)n2)cc1OC	?	15	-17%	?	17	-1%
Cc1cccc(N2C(=O)NC(=O)/C(=C\c3cnc(-c4ccccc4)nc3)C2=O)c1	?	14*	-1%	18%	43	i
CC(=O)NC(Cc1c[nH]c2ccccc12)C(=O)Nc1ccc2c(c1)OCO2 (stereo not drawn)	?	9	5%	19%	38*	.
N/C(=N\OC(=O)c1csnn1)c1ccc(C(F)(F)F)cc1	0%[14.2 µM]	40*	0%	?	72*	i
CCC(C)NC(=O)c1cc(-c2cccc(OC)c2)on1 (stereo not drawn)	?	.	-2%	2%[46.1 µM]	.	-2%
C/C(=N\NC(=O)c1cccnc1)c1cccc([N+](=O)[O-])c1	.	11	.	.	47	.
Cc1ccc(OCc2nc3ccccc3n2C(C)C(=O)Nc2c(C)cccc2C)cc1 (stereo not drawn)	.	.	?	.	.	i
Nc1c(N(CCC2=CCCCC2)C(=O)C2CC2)c(=O)[nH]c(=O)n1Cc1ccccc1	?	-2	-12%	?	14	-20%
CCOC(=O)c1cc(S(=O)(=O)N2CCN(c3ccc(OC)cc3)CC2)[nH]n1	.	.	-8%	24%[46.1 µM]	.	-12%
C=CCOc1ccccc1CN1CCC(n2nccc2NC(=O)C2CC2)CC1	?	-3	-10%	6%	-5	-1%
CSc1ccc(/C=N/NC(=O)c2ccc3nc[nH]c3c2)cc1	.	.	-6%	.	.	?
Cc1cc(Nc2nc3ccccc3[nH]c2=O)n(-c2ccccc2)n1	?	-1	8.9µM*	?	-20	7.1µM*
c1ccc2[nH]c(SCC3CCCCO3)nc2c1 (stereo not drawn)	?	34*	9%	-11%	105*	-10%
Fc1ccc(Nc2nc3ccccc3s2)cc1	?	40*	-10%	-11%	120*	-6%
O=C(CCn1cnnn1)Nc1ccc(F)cc1	?	26*	1%	11%	66*	-2%
Cc1nnc(SCc2cccc(Oc3ccccc3)c2)n1N	?	21*	-10%	8%	5	-2%
COc1ccccc1CC(=O)Nc1ccc(NC(=O)c2cccs2)cc1	?	-3	-19%	-23%	-5	-16%
SMILES	Marburg entry inh	Cycloheximide cs	Vaccinia Venus	Lassa entry inh	Shiga toxin inh	VACV mCherry inh
O=C(COc1ccc(Cl)cc1Cl)Nc1ccc(-c2ccc(N3CCOCC3)nn2)cc1	23%[46.1 µM]	.	0%	6%	.	5%
Cc1ccc(NC(=O)N2CCN3CCCCC3C2)cc1F (stereo not drawn)	.	.	-10%	?	.	6%
c1ccc2c(c1)nnn2-c1ncnc2sccc12	0%	34*	-4%	12%	62*	i
O=C(NC1CCC(O)CC1)c1ccc(-c2ccc([N+](=O)[O-])cc2)o1 (stereo not drawn)	.	17*	.	.	37	.
O=C(NC(=S)Nc1ccc(N2CCCCC2)cc1)c1cccs1	?	52*	.	?	79*	.
CCOC(=O)Cn1c(=O)c(-c2cc(Br)ccc2N)nc2ccccc21	.	-2	7%[7.34 µM]	.	-5	3%[7.34 µM]
Clc1ccccc1-c1nnc(-c2ccccc2Cl)o1	18%	32*	-22%	-20%	68*	-9%
COc1ccccc1C1c2ccc3ccccc3c2Oc2ncn(CCN(C)C)c(=N)c21 (stereo not drawn)	2.8µM*	-4	?	?	-7	-20%
Cc1cccc(Nc2ccc([N+](=O)[O-])cn2)c1	.	25*	.	.	63*	.
Cc1ccc(CNc2ccc3c(c2)OCO3)cc1	?	42*	.	-22%	100*	.
Cc1ccc(NC(=O)CCC(=O)N2CCOc3ccccc32)c(Cl)c1	6%[46.1 µM]	11*	-10%	4%[46.1 µM]	17*	-10%
O=C(O)CCn1c(=O)c2cccn2c2cccnc21	-3%[46.1 µM]	.	-4%	22%[46.1 µM]	.	-3%
O=C(CCn1c(=O)oc2ccccc21)Nc1ccc(C(=O)O)cc1	3%[46.1 µM]	-3	0%	20%[46.1 µM]	-18	-19%
Cc1cnc(-n2ncc(C(=O)N(C)C3CCOC3)c2-c2cccs2)nc1-c1ccc(F)cc1 (stereo not drawn)	.	.	-7%	.	.	-13%
O=C(NCc1ccco1)c1ccc(Cl)c(S(=O)(=O)N2CCOCC2)c1	17%	10	.	18%	14	.
CCc1ccccc1NC(=O)Cn1ccn(-c2ccc(OC)cc2)c(=O)c1=O	.	7	.	.	-12	.
CN(C)c1ccc(N=Nc2ccccc2C(=O)OCC(=O)N2CCCCCC2)cc1	-6%	28*	-3%	7%	56*	-18%
Fc1ccc(CSc2nnc(-c3cccnc3)o2)cc1	.	17*	.	.	31	.
COc1cc(/C=N/Nc2ccc(C(=O)O)cc2)cc(OC)c1OC	.	45*	.	.	58*	.
Cn1c(SCc2ccccc2Cl)nnc1-c1cnccn1	8%	24*	.	?	133*	.
Cc1c(C(=O)N2CCC[C@H]2C(N)=O)oc2c(F)cccc12	.	29*	.	.	20	.
Cc1cc(C(F)(F)F)nc(CCNCc2c(C(=O)N3CCCC3)nc3ccccn23)n1	0%[46.1 µM]	-3	-1%	2%[46.1 µM]	27	i
O=C(O)c1cc(NN=C2CCN(Cc3ccccc3)CC2)ccc1Cl	.	1	.	.	12	.
COc1ccccc1NC(=O)C1CCCN(C(=O)NCc2ccccc2)C1 (stereo not drawn)	5%[46.1 µM]	-4	-5%	?	-7	-5%
COc1cccc(C(=O)Nc2ccc3nc4n(c(=O)c3c2)CCCC4)c1	.	23*	.	.	56*	.
Cn1cnc([N+](=O)[O-])c1S(=O)(=O)c1ccc(Cl)cc1	?	-3	0%	20µM*	10	i
COc1ccc(O)c(/C=N/Nc2nc(Nc3ccccc3)nc(-n3nc(C)cc3C)n2)c1	?	-3	10µM*	13µM*	40	.
CC1=C2C(O)C(=O)OC3CC4C(C)(C)C(=O)C=C[C@]4(C)C(CC1)[C@@]23C (stereo partly drawn)	.	.	-11%	.	.	i
Cc1cc(C(=O)N/N=C/c2ccc3ccccc3c2)n[nH]1	.	23*	.	.	30*	.
